# ± gives the standard deviation of the averaged measurements.
# How the values were obtained:
# [1] = test system: DLD1; test: cell viability (CellTiter-Glo) relative to plate median (fraction of plate median); higher = more viable cells; conditions: 5 µM; treatment time 24 h; reporter: 7TFP
# Procedure, shortened: (§1)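 On parallel plates, a Tecan F500 reader recorded either firefly luciferase or CellTiterGlo luminescence. The plates held colorectal cancer cells stably transduced with lentiviral TCF/Wnt firefly luciferase reporters (7TFP or TCF4/Wnt), seeded in 384-well format and treated 24 h later with library compounds at a final 5 µM for 24 h. Per-well signals were normalised to the plate median (webcellHTS2, additive, no log transformation), and two independent replicates were averaged.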
# [2] = test system: HCT116; test: as above; conditions: 5 µM; treatment time 24 h; reporter: TCF4/Wnt
# Procedure, shortened: as §1
# [3] = test system: SW480; test: as above; conditions: 5 µM; treatment time 24 h; reporter: 7TFP
# Procedure, shortened: as §1
# [4] = test system: DLD1; test: TCF/Wnt firefly luciferase reporter signal relative to plate median (fraction of plate median); higher = higher Wnt reporter signal; conditions: 5 µM; treatment time 24 h; reporter: 7TFP
# Procedure, shortened: as §1
# [5] = test system: SW480; test: as above; conditions: 5 µM; treatment time 24 h; reporter: 7TFP
# Procedure, shortened: as §1
Compound,cell viability [1],cell viability [2],cell viability [3],TCF/Wnt firefly luciferase reporter signal [4],TCF/Wnt firefly luciferase reporter signal [5]
CCCCCC(=O)Cc1cc(O)cc(O)c1C(=O)Oc1cc(CC(=O)CCCCC)c(C(=O)O)c(OC)c1,0.992 ± 0.04,1.01 ± 0.018,0.966 ± 0.012,1.07 ± 0.15,1.14 ± 0.035
CC(NCCC(c1ccccc1)c1ccccc1)c1ccccc1 (stereo not given),0.982 ± 0.04,1.02 ± 0.021,1 ± 0.051,0.9435 ± 0.0035,0.92 ± 0.015
CCOc1ccc(C(=O)c2ccc(OC)c(O)c2O)cc1,1.01 ± 0.052,1.07 ± 0.028,1 ± 0.038,0.966 ± 0.025,1.03 ± 0.021
COc1ccc(-c2cc(=O)c3c(OC)c(OC)c(OC)cc3o2)cc1OC,1.01 ± 0.022,1.055 ± 0.0071,1.015 ± 0.0071,1.07 ± 0.13,1.15 ± 0.16
O=C1N=C(O)NC1(c1ccccc1)c1ccccc1,1.06 ± 0.05,0.957 ± 0.015,1.005 ± 0.0071,1.08 ± 0.021,1.08 ± 0.021
NC/C=C/C(=O)O,1.03 ± 0.088,1.01 ± 0.095,1 ± 0.068,0.965 ± 0.079,1 ± 0.11
CC1/C(=N/O)C[C@@H]2C[C@H]1C2(C)C (stereo not given in full),1.07 ± 0.014,1.09 ± 0.014,1.02 ± 0.037,1.08 ± 0.042,0.919 ± 0.17
O=C(O)c1cc2ccccc2[nH]1 [Indol-2-carboxylic acid],0.972 ± 0.097,0.92 ± 0.016,0.9215 ± 0.0064,0.8775 ± 0.005,0.955 ± 0.042
